The panel holds about 79,000 compounds, 15% with a hit somewhere; the sample as a whole holds those more often. A number with no mark means an inactive call. The source made the active and inactive calls. Rule as the data show it: active = growth inhibition above about 70%; inactive = the rest.
Columns and labels:
[1] = NCI Yeast Anticancer Drug Screen. Data for the rad50 strain (AID 155);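 also: 0% = growth of vehicle-only cultures of the same strain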; settings: S. cerevisiae rad50 strain growth inhibition; at 50.0 µM; hits give high values
How it was run: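 DNA repair mutant yeast, compound exposure, growth read-out; inhibition is taken relative to vehicle.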

[2] = NCI Yeast Anticancer Drug Screen. Data for the mec2-1 strain (AID 157); settings: S. cerevisiae mec2-1 strain, at 50.0 µM, hits give high values
How it was run: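 Mutant yeast (mec2-1) grown with compound; growth inhibition relative to vehicle control reported.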

[3] = NCI Yeast Anticancer Drug Screen. Data for the sgs1 mgt1 strain (AID 161);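 also: 0% = growth of cultures given vehicle only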; settings: S. cerevisiae sgs1 mgt1 strain, at 50.0 µM, hits give high values
How it was run: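 Growth of a repair-deficient yeast mutant was monitored after compound treatment and expressed as inhibition relative to vehicle-treated cultures.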

[4] = NCI Yeast Anticancer Drug Screen. Data for the cln2 rad14 strain (AID 165);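 also: 0% = growth equal to vehicle treated cultures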; settings: S. cerevisiae cln2 rad14 strain, at 50.0 µM, hits give high values
How it was run: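 Readout is yeast growth inhibition versus vehicle-treated controls, using a strain with cln2 and rad14 alterations exposed to compound.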

[5] = NCI Yeast Anticancer Drug Screen. Data for the bub3 strain (AID 167); settings: S. cerevisiae bub3 mutant strain, at 50.0 µM, hits give high values
How it was run: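 In this screen, a yeast mutant lacking normal mitotic checkpoint function is challenged with compound. Relative growth versus vehicle gives the inhibition value.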

[6] = NCI Yeast Anticancer Drug Screen. Data for the mlh1 rad18 strain (AID 175); settings: S. cerevisiae mlh1 rad18 strain growth inhibition; at 50.0 µM; hits give high values
How it was run: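 Genetically defined yeast (DNA repair-deficient) exposed to compounds; growth inhibition determined relative to vehicle.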

SMILES | growth inhibition [1] | growth inhibition [2] | growth inhibition [3] | growth inhibition [4] | growth inhibition [5] | growth inhibition [6]
O=C1NC(=O)C(c2ccc(Cl)cc2)(c2cccc(Cl)c2)N1 (stereo not given) | 11.1% | -16.5% | 18.3% | -11.8% | 5.9% | -5.9%
CCCCCCCCCCCCOC(=S)CCl | -10.9% | -10.7% | 10.8% | -18.9% | 4.55% | 14.7%
CCN1CSC(=S)N(Cc2ccccc2)C1 | 16.9% | 6.3% | 50.3% | 4.55% | 28.2% | 32.6%
N#Cc1cnc(=S)n(-c2cc(C(F)(F)F)cc(C(F)(F)F)c2)c1N | 5.7% | -10.9% | 15.9% | 11.7% | 8.85% | 11.5%
CCOC(=O)c1c(-c2ccccc2)c(C)cn1C | -16.1% | -26% | -24.9% | 11% | -7.75% | 1%
Nc1nc(N)c2nc(CNc3ccc(C(=O)NC(CCCNC(=O)c4ccccc4C(=O)O)C(=O)O)cc3)cnc2n1 (stereo not given) | -14.1% | 30.4% | 7.6% | -28.3% | -37.9% | -9.95%
CCOC(=O)N1CCCCC1 | -3.1% | 5% | 3.05% | -16.1% | -3.3% | 5.95%
Cc1ccc(NC(=O)CC#N)c(C)c1 | -11.8% | -10.2% | -17.9% | -40.9% | -0.7% | 4%
COc1cc(O)c2c(c1)C(=O)C1=C(C2=O)[C@@H](C)OC(C)C1 (stereo not given in full) | -4.3% | 10.2% | 19.9% | 11.1% | 12.8% | 19.8%
CCN(CC)c1nc(=O)c(C(=O)C(C)(C)C)c(C(C)(C)C)o1 | -14.9% | -39% | -34.1% | -11.8% | -9.15% | -17.1%
COC(=O)c1ccc(C(=O)OC)c2nc3cc(C)c(C)cc3nc12 | -0.7% | 20.7% | 0.1% | -7.1% | 5.35% | 12%
COc1cc2c(cc1OC)C(c1ccccc1CCCCl)=NCC2 | 6.4% | -4% | -25.1% | 10.8% | -27.5% | -44.7%
C[C@]12C=CC(=O)C=C1[C@@H](F)C[C@H]1[C@@H]3CC[C@](O)(C(=O)CO)[C@@]3(C)C[C@H](O)[C@@]12F | -11.9% | -26.4% | 4.8% | 66.8% | 2.85% | -9.9%
Nc1ccc2c(c1)C1Oc3ccccc3CC1CO2 (stereo not given) | 33% | 6.55% | 20.1% | 8.05% | 12.8% | 47.2%
NC(=O)C(c1ccccc1)c1ccnc2ccccc12 (stereo not given) | 2.05% | 4.5% | 7.9% | 8.05% | 20.4% | -21.2%
CCCOc1ccc(C2=C(c3ccccc3)C(=O)C(c3ccccc3)=C2c2ccccc2)cc1 | 34.2% | 15.6% | 20.6% | 20.2% | 2.25% | 20.6%
Br/C(=N\Nc1nn[nH]n1)c1ccncc1 | -15.1% | 1.75% | -26.1% | -22% | -21.8% | -28.9%
CC(CNC(=O)C12CC3CC(CC(C3)C1)C2)NC(=O)C12CC3CC(CC(C3)C1)C2 (stereo not given) | 6.45% | 11% | -27.4% | 7.85% | -11.8% | 14.3%
N#CCCN(CCC#N)c1ccc(/C=C2/C=C(c3ccccc3)OC2=O)cc1 | 22.4% | -0.25% | 19.1% | 7.75% | -5.85% | 11.3%
CC(NS(=O)(=O)c1cccc(C(=O)O)c1)c1ccccc1 (stereo not given) | 10.3% | -14.5% | 0.3% | -38.4% | 3.25% | -0.05%

SMILES | growth inhibition [1] | growth inhibition [2] | growth inhibition [3] | growth inhibition [4] | growth inhibition [5] | growth inhibition [6]
Cc1cccc2nc(-c3ccccc3)ccc12 | -3.5% | -11.6% | 1.55% | 5.6% | 4.95% | 4%
COc1ccc2c(c1)CN(Cc1ccccc1)CO2 | 3.85% | -3.4% | 6% | -17.4% | 13% | 11.7%
CCOC(=O)C(C)c1nc2ccc(C(F)(F)F)cc2[nH]c1=O (stereo not given) | 2.15% | 16.7% | 40.4% | 14.2% | 43.4% | 39.5%
CC1=CC(=O)CC2(C)CCC(C(C)CC(=O)CC(C)C)CC12 (stereo not given) | 88.8% (active) | 91.3% (active) | 91% (active) | 91.3% (active) | 88.8% (active) | 91.5% (active)
CCCCCCCC/C=C\CCCCCCCC(=O)OCC1CCCO1 (stereo not given) | -6.8% | 4.7% | -26.6% | 69.2% | 33.6% | 4.45%
CSc1ccc(NC(=O)NNP(=S)(Oc2ccc(C(C)(C)C)cc2)Oc2ccc(C(C)(C)C)cc2)cc1 | -10.7% | -18.1% | 0.5% | 13.8% | -5.75% | -6.2%
CCC1=CCN(c2cc(C)ccn2)OC1c1ccc(OC)cc1 (stereo not given) | 47.9% | 6.15% | 48.4% | 14.3% | 61% | 6.35%
Clc1ccc(CN2COc3c(ccc4ccccc34)C2)cc1Cl | 1.65% | 15.2% | 17.6% | 9.65% | 7.1% | 13.8%
CCN(CC)C(=O)C1CCN(Cc2ccc3c(c2)CCC3)CC1 | -4.1% | 42.5% | -1.2% | -16.6% | 2.9% | 3.95%
COc1ccc2c(Cc3ccccc3O)cncc2c1O | 0.9% | 2.25% | -4.75% | -3.5% | -5.9% | 14.8%
O=C(O)Cc1n[nH]c(=O)c2ccccc12 | -21.1% | -5.2% | -0.45% | -2.75% | -25.9% | -7.7%
O=S(=O)(c1ccccc1)C1CCCC1 | -12.2% | 8.9% | -1.85% | -11.8% | -6.7% | -2.9%
N/N=C(/c1ccc(Cl)cc1)N1CCOCC1 | 15.4% | 1.1% | 3.8% | -8.6% | -18% | 5.35%
CCCCCCC(O)C/C=C\CCCCCCCCO (stereo not given) | 11.9% | -20.9% | 13.3% | -27.6% | 27.1% | 18.4%
CCCC(C)NC(=O)c1ccc(Cl)c(Cl)c1 (stereo not given) | 0.25% | 4.9% | 13.1% | 8.3% | 9.15% | 24.6%
C[NH-].C[NH-].C[NH-].C[NH-].O=C(O)c1cc(C(=O)O)c(C(=O)O)cc1C(=O)O.[Pt+2].[Pt+2] | -6.25% | -2.6% | -2.05% | -36% | 0.55% | 13.3%
O=C(Nc1cccc([N+](=O)[O-])c1)C1C(=O)N(c2cccc([N+](=O)[O-])c2)C(=O)/C1=N/O (stereo not given) | -16.8% | -7.4% | -24.8% | -50.4% | 0.1% | -3.5%
CN(C)CCC(c1ccccc1)C(CO)c1ccccc1 (stereo not given) | -24.6% | 8.75% | 9.9% | 7.65% | -2.1% | 12.7%
NC(=O)CCP(=O)(CCC(N)=O)CCC(N)=O | 3.8% | -2.3% | 1.2% | 0.8% | -2.95% | 2.4%
Nc1nc(N)c2ncn(-c3ccc(Cl)cc3)c2n1 | -0.7% | 14.2% | 9.8% | -21.4% | -0.85% | 8.4%
